PINK1 modulator: A Quantitative High throughput Screen to Identify Chemical Modulators of PINK1 Expression; Potency, µM (highest dose often 76.6 µM), inactives show top-dose activation (PINK1 increase), hits mostly activators; 410,000 compounds, 0.2% hits; AID 624263, 2012; PINK1 immunofluorescence, high-content cytometry, 24 h; active = well fitted activation curve with a large enough effect; inconclusive = small, poorly fitted or top-dose-only effect; cell line not stated here; also: potency is read from the fitted curve at half-maximal effect; % of control where 0% means no effect; nearly all actives have a fitted effect of over 65% in size
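Compound titrations (5 concentrations, 24 h) on a stable cell line; DMSO and CCCP controls. Endpoint: fixed-cell PINK1 immunofluorescence with mitochondrial, cell and nuclear markers, scanned by microplate cytometer.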
ATXN2 expr inh: Primary qHTS for Inhibitors of ATXN expression; HEK-293 ATXN2-luciferase reporter, luminescence, 24 h; 360,000 compounds, 0.72% hits; Potency, µM (top dose mostly 57 µM), without a hit: at the highest dose activity change, negative = inhibition, most hits filed as inhibitors; also: potency is read from the fitted curve at half-maximal effect; % is scaled to controls: 0 for no effect and ±100 for the full control effect; nearly all actives have a fitted effect of over 55% in size
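ATXN2-luciferase reporter cells (luciferase flanked by upstream and downstream ATXN2 gene portions) were treated 24 h at 37 °C with compounds at up to 57 uM. SteadyGlo luminescence gave expression; GF-AFC fluorescence gave viability.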
MCF10A rereplic: A quantitative high throughput screen for small molecules that induce DNA re-replication in MCF 10a normal breast cells | Potency, µM (doses to about 46.1 µM), for inactives: top-dose activity, positive = re-replication, most hits filed as activators | MCF 10A DNA re-replication, Hoechst nuclear intensity, 48 h | 350,000 compounds, 2.9% hits; also: potency is read from the fitted curve at half-maximal effect; % of control where 0% means no effect; nearly all actives have a fitted effect of over 50% in size
S2 tox: Viability Counterscreen for Primary qHTS for Inhibitors of ATXN expression; S2 cells (HEK-293 line with an ATXN2-luciferase reporter) viability, CellTiter-Fluor protease fluorescence, 24 h; Potency, µM (series often up to 56.7 µM), usual class: cytotoxic; 400,000 compounds, 0.49% hits; also: potency is read from the fitted curve at half-maximal effect; nearly all actives have a fitted effect of over 40% in size
IL1B secr inh: qHTS for Inhibitors of Inflammasome Signaling: IL-1-beta AlphaLISA Primary Screen; THP-1 LPS/ATP IL-1B secretion, AlphaLISA, 16 h; stronger effect = lower value; activity change, % at 57.5 µM; 360,000 compounds, 4.7% hits; AID 743279, 2014; in the data active = activity change below about -50%; inconclusive = mostly about -30% to -49%; also: % is scaled to controls: 0 for no effect and ±100 for the full control effect
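Secreted IL-1B measured by AlphaLISA bead assay after 16 h compound exposure of THP-1 cells; compounds (final up to 57.5 uM) added 1 h before LPS (250 ng/mL) and ATP (1.25 mM) stimulation; lower signal means less secretion.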
SW480 rerep: A quantitative high throughput screen for small molecules that induce DNA re-replication in SW480 colon adenocarcinoma cells. SW480 DNA re-replication, Hoechst DNA content imaging, 48 h. Potency, µM (series often up to 46.1 µM), for the others: at the top dose re-replication activation, most hits filed as activators. 340,000 compounds, 1.8% hits; also: potency is read from the fitted curve at half-maximal effect; % of control where 0% means no effect; nearly all actives have a fitted effect of over 55% in size
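Treated cells incubate 48 hr (37 C, 5% CO2), are stained 40 min with Hoechst, and nuclear fluorescence is enumerated; a rise in nuclei with high DNA signal marks re-replication.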
* marks the source's active call; other numbers are inactive results; [ ] = another dose, or the depositor's remark. Hits are enriched below; roughly 7.1% of the tested compounds scored in any of these assays. Unless noted, calls follow the shape of the dose curve; as a rule, active = well fitted curve in the direction sought with a large enough effect; inconclusive = small, poorly fitted or top-dose-only effect, or another doubt; inactive = no such curve, though single readings can be large; an effect the other way counts as inactive or inconclusive.

Results for CCCc1nc2sc3c(c2c(=O)n1NC(=O)c1ccco1)CC(C)(C)OC3 ?
PINK1 modulator: 0%; ATXN2 expr inh: -19%[11.3 µM]; MCF10A rereplic: 17%; S2 tox: inactive; IL1B secr inh: -1; SW480 rerep: 14%

Results for CN1CCCN(S(=O)(=O)c2cccc(C(F)(F)F)c2)c2nc3ccccc3nc21 ?
PINK1 modulator: 4%; ATXN2 expr inh: -2%; MCF10A rereplic: 21µM*; S2 tox: inactive; IL1B secr inh: 0; SW480 rerep: inconclusive

How did S=c1[nH]nc(-c2cc(-c3ccccc3)n[nH]2)n1/N=C/C(Br)=C/c1ccccc1 do in these assays?
PINK1 modulator: -2%; ATXN2 expr inh: inconclusive; MCF10A rereplic: 3.3µM*; S2 tox: 30µM*; IL1B secr inh: -99*; SW480 rerep: inconclusive

Results for COC(=O)c1scc(-c2ccc(C)cc2)c1S(=O)(=O)Nc1cc(C)c(Cl)cc1OC ?
PINK1 modulator: -1%; ATXN2 expr inh: -7%; S2 tox: inactive

How did Cc1sc(NC(=O)c2cccs2)c(C(N)=O)c1C do in these assays?
ATXN2 expr inh: 64%; MCF10A rereplic: 19%; S2 tox: inconclusive; IL1B secr inh: -59*; SW480 rerep: -5%

What do the screens show for `CC(C)(C)c1nc(SCC(=O)NNC(=O)c2ccccc2)c2ccccc2n1`?
PINK1 modulator: 0%; ATXN2 expr inh: -9%; MCF10A rereplic: inconclusive; S2 tox: inactive; IL1B secr inh: -91*; SW480 rerep: 0%

Results for CCOc1ccc2nc(CN3CCN(Cc4ccccc4OCC)C(CCO)C3)ccc2c1 (centres undefined) ?
PINK1 modulator: 3%; ATXN2 expr inh: -16%; MCF10A rereplic: inconclusive; S2 tox: inactive; IL1B secr inh: -70*; SW480 rerep: 10%

Results for Cc1nn2c(NCc3ccccn3)cc(C(C)(C)C)nc2c1-c1ccccc1 ?
PINK1 modulator: 18µM*; ATXN2 expr inh: -29%; MCF10A rereplic: 2.6µM*; S2 tox: inconclusive; IL1B secr inh: 5; SW480 rerep: 2.9µM*

Results for CCCOc1ccc(NC2=CC(=O)CC(C)(C)C2)cc1 ?
PINK1 modulator: 3%[38.3 µM]; ATXN2 expr inh: 10%; MCF10A rereplic: 22%; S2 tox: inactive; IL1B secr inh: 3; SW480 rerep: -2%

How did O=C(O)c1ccc(/C=N/NC(=O)c2cc(-c3cccs3)nc3ccccc23)cc1 do in these assays?
PINK1 modulator: 0%; ATXN2 expr inh: 26%; MCF10A rereplic: inconclusive; S2 tox: inactive; IL1B secr inh: 18; SW480 rerep: -2%

What do the screens show for `CCOc1ccccc1-n1c(CN2CCN(C(=O)c3ccco3)CC2)nc2ccccc2c1=O`?
PINK1 modulator: -4%[38.3 µM]; ATXN2 expr inh: -19%; MCF10A rereplic: 3.7µM*; S2 tox: inactive; IL1B secr inh: -103*; SW480 rerep: 24%

What do the screens show for `Cc1ccc(O)c(CNc2nc3ccccc3n2C(C)C)c1`?
PINK1 modulator: 2%; ATXN2 expr inh: -7%; MCF10A rereplic: 5%; S2 tox: inactive; IL1B secr inh: -3; SW480 rerep: 0%

What do the screens show for `CCn1c(=O)c([N+](=O)[O-])c(N2CCN(Cc3ccc4c(c3)OCO4)CC2)c2ccccc21`?
PINK1 modulator: -2%; ATXN2 expr inh: -28%; MCF10A rereplic: inconclusive; S2 tox: inactive; IL1B secr inh: -66*; SW480 rerep: -1%

Results for NC(=O)c1ccc[n+]([C@@H]2O[C@H](COP(=O)([O-])OP(=O)(O)OC[C@H]3O[C@@H](n4cnc5c(N)ncnc54)[C@H](O)[C@@H]3O)[C@@H](O)[C@H]2O)c1 ?
S2 tox: inactive

How did COc1ccc(-c2nc(CS(=O)CC(=O)NCc3ccc(F)cc3)c(C)o2)cc1OC (centres undefined) do in these assays?
PINK1 modulator: -1%

Results for COc1cccc(CNC(=O)CCl)c1 ?
PINK1 modulator: 1%; ATXN2 expr inh: 6%; MCF10A rereplic: -2%; S2 tox: inactive; IL1B secr inh: 0; SW480 rerep: -1%

Results for CCN1CCN(c2ccc(S(=O)(=O)N3CCCCC3)cc2NC(=O)/C=C/c2ccc(OC(F)F)cc2)CC1 ?
PINK1 modulator: 3%; ATXN2 expr inh: -11%; MCF10A rereplic: inconclusive; S2 tox: inactive; IL1B secr inh: -84*; SW480 rerep: inconclusive

How did Cc1ccc(/C=C2/Sc3ccc(C(=O)NCCN4CCOCC4)cc3NC2=O)cc1 do in these assays?
PINK1 modulator: 2%; MCF10A rereplic: 21µM*; S2 tox: inactive; IL1B secr inh: -3; SW480 rerep: 5%

Results for CCN1C(=O)S/C(=C/c2c(OCc3ccc(C(=O)O)cc3)ccc3ccccc23)C1=O ?
PINK1 modulator: 14%; ATXN2 expr inh: -5%; MCF10A rereplic: 6.5µM*; S2 tox: inconclusive; IL1B secr inh: -1; SW480 rerep: -405%

Results for Cc1nn2c3c(cnc2c1-c1ccc(Cl)cc1)C(=O)CC(c1ccc(C(C)C)cc1)C3 (centres undefined) ?
PINK1 modulator: 0%; ATXN2 expr inh: -6%; S2 tox: inactive

What do the screens show for `Cc1ccc(-n2nc(C)c3c(C)cc(=O)n(CC(=O)NC(C)c4ccccc4)c32)cc1` (centres undefined)?
PINK1 modulator: 1%; ATXN2 expr inh: -6%; S2 tox: inactive

How did NS(=O)(=O)c1ccc(N/N=C/c2ccccc2Br)cc1 do in these assays?
PINK1 modulator: 4%; ATXN2 expr inh: -6%; MCF10A rereplic: 6%; S2 tox: inactive; IL1B secr inh: -106*; SW480 rerep: 4%

What do the screens show for `Cc1ccc(C(=O)OCC(=O)Nc2ccc3c(c2)OCO3)c(O)c1`?
PINK1 modulator: 4%; ATXN2 expr inh: 5%; MCF10A rereplic: 0%; S2 tox: inactive; IL1B secr inh: -5; SW480 rerep: -5%

Results for COc1cccc(C(=O)Nc2ncc3c(n2)CC(c2ccc(OC)cc2OC)CC3=O)c1 (centres undefined) ?
PINK1 modulator: 3%[38.3 µM]; ATXN2 expr inh: -1%; MCF10A rereplic: 2.3µM*; S2 tox: inconclusive; IL1B secr inh: 17; SW480 rerep: 6.5µM*

How did CCN=c1scc(C)n1/N=C/c1cc(Br)c(O)c(Br)c1 do in these assays?
PINK1 modulator: 2%; ATXN2 expr inh: 52%; MCF10A rereplic: 21µM*; S2 tox: inconclusive; IL1B secr inh: -10; SW480 rerep: -3%

Results for CN(C)CCCN(C(=O)c1ccc(S(=O)(=O)N2CCc3ccccc3C2)cc1)c1nc2c(F)cccc2s1 ?
PINK1 modulator: 18%; ATXN2 expr inh: -21%; MCF10A rereplic: 0%; S2 tox: inactive; IL1B secr inh: -51*; SW480 rerep: -5%

How did O=C(/C=C/c1cc(Br)ccc1O)c1ccco1 do in these assays?
PINK1 modulator: -1%; ATXN2 expr inh: inconclusive; MCF10A rereplic: inconclusive; IL1B secr inh: -71*; SW480 rerep: inconclusive

Screening results as filed in PubChem BioAssay.
